# Shown are actives, neighbours in structure and some others; about 18% of the full set was active somewhere.
# TDP1 cell noCPT = qHTS for Inhibitors of human tyrosyl-DNA phosphodiesterase 1 (TDP1): qHTS in cells in absence of CPT | DT40 Tdp1-/- hTDP1 cells, no CPT, ATP luminescence, 48 h | Potency, µM (highest dose often 46.2 µM), for the others: top-dose activity change, negative = growth inhibition, hits mostly inhibitors | 420,000 tested, 15% active | AID 686978, 2013; further: nearly all actives have a fitted effect of over 55% in size
#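 Chicken DT40 Tdp1-/- cells stably complemented with human TDP1 were seeded at 400 cells/well with DMSO in place of 20 nM camptothecin. After compound pinning, cells grew at least 48 hr at 37 °C; viability read by CellTiter-Glo luminescence.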
# KAT2A inh = qHTS Assay for Inhibitors of GCN5L2 | AID 504327, 2011 | Histone acetyltransferase KAT2A (Homo sapiens), Q92830 | 390,000 tested, 0.21% active | GCN5L2 HAT assay, ThioGlo1 CoA-SH fluorescence | Potency, µM (series often up to 58.9 µM), inactives show at the top dose activity change, negative = inhibition, most hits filed as inhibitors
# Target sequence (Q92830 whole entry, looked up): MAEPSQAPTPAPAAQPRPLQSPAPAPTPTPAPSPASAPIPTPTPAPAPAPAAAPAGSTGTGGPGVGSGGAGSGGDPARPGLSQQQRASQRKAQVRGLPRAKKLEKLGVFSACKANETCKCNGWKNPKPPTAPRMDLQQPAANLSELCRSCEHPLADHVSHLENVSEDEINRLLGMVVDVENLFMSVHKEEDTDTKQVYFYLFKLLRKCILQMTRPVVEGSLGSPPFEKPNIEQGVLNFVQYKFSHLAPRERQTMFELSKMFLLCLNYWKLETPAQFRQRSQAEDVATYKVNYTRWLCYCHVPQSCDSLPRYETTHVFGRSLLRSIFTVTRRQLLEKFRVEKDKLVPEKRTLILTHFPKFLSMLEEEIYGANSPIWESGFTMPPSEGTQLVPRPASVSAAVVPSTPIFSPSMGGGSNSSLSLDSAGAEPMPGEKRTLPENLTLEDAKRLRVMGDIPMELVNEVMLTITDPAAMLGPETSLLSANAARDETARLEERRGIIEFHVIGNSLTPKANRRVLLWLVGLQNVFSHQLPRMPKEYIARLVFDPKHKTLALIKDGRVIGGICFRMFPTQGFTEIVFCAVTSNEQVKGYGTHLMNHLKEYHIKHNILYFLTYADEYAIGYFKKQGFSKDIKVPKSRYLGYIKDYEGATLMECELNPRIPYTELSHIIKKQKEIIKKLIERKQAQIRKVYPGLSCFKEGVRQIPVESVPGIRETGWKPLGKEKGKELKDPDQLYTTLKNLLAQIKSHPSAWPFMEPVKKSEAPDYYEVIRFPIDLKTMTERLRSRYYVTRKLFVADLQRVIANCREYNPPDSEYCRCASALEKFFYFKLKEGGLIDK
#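 Titration-based screen in which CoA formation is detected via maleimide probe ThioGlo1 (50uM) turning fluorescent on thiol reaction; substrates H3(1-25) 75uM and acetyl-CoA 70uM, GCN5L2 20nM, 20 min incubation at room temperature.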
# PLK1 PBD inh = qHTS for Inhibitors of PLK1-PDB (polo-like kinase 1 - polo-box domain): Primary Screen. Serine/threonine-protein kinase PLK1 (Homo sapiens), P53350. AID 720504, 2013. Plk1 PBD binding of FITC phosphopeptide, fluorescence polarization. 360,000 tested, 2.8% active. Potency, µM, without a hit: max response, negative = inhibition, actives largely listed as inhibitors; further: series mostly up to about 57 µM; nearly all actives have a fitted effect of over 65% in size
# DT40 TDP1 CPT = qHTS for Inhibitors of human tyrosyl-DNA phosphodiesterase 1 (TDP1): qHTS in cells in presence of CPT. chicken DT40 Tdp1-/-;hTDP1 cells + 20 nM CPT, ATP luminescence, 48 h. Potency, µM (titrated, usually from 46.2 µM), without a hit: at the top dose activity change, negative = growth inhibition, most hits filed as inhibitors. 420,000 tested, 12% active. AID 686979, 2013; further: nearly all actives have a fitted effect of over 55% in size
#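 Chicken DT40 Tdp1-/- cells complemented with human TDP1, 400 cells/well, exposed to compounds plus 20 nM camptothecin for at least 48 h at 37 C; viability read as ATP content by CellTiter-Glo luminescence.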
# TDP1 block = qHTS Assay for Inhibitors of Tyrosyl-DNA Phosphodiesterase (TDP1); Tyrosyl-DNA phosphodiesterase 1 (Homo sapiens), Q9NUW8; recombinant TDP1, AlphaScreen DNA substrate cleavage; Potency, µM (series often up to 130 µM), for inactives: top-dose activity change, negative = inhibition, actives largely listed as inhibitors; 350,000 tested, 0.28% active; further: nearly all actives have a fitted effect of over 40% in size
#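 Enzyme-compound mixtures sat 15 min at room temperature, followed by a 5 min reaction with 15 nM final substrate and 10 min with AlphaScreen beads. Recombinant human Tdp1 was used at 1 nM final.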
# VDR inhibitor = Inhibitors of the vitamin D receptor (VDR): qHTS; VDR-SRC2-3 peptide fluorescence polarization, 2 h; Potency, µM, for inactives: max response, negative = inhibition, usual class: inhibitors; 400,000 tested, 0.93% active; AID 504847, 2011
#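 Fluorescence polarization assay of small-molecule disruption of VDR binding to coregulator peptide SRC2-3. Compounds and controls pin-transferred, then read after 2 h incubation at ambient room temperature.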
# Starred values were filed as active, the others as inactive; ? = inconclusive; · = not tested or not shown; [ ] = dose if it differs, or a comment. The call rests on the fitted dose curve; in most records, active means well fitted curve in the direction sought with a large enough effect; inconclusive means small, poorly fitted or top-dose-only effect, or another doubt; inactive means no such curve, though single readings can be large; an effect the other way counts as inactive or inconclusive. On the % scale 0 is the no-effect control and ±100 the full control effect; potency means the concentration at half of the fitted maximal effect.
SMILES,TDP1 cell noCPT,KAT2A inh,PLK1 PBD inh,DT40 TDP1 CPT,TDP1 block,VDR inhibitor
CN(CC(=O)Nc1ccc(F)cc1)C(=O)c1cc(-c2cccs2)nn1-c1ccccc1,13µM*,-4.3%,0.4%,?,7.2%,1.7%
CCOC(=O)C1CCCN(c2nc3c(S(=O)(=O)c4ccc(CC)cc4)nnn3c3ccc(Cl)cc23)C1 (configuration not stated),?,-16.6%,·,?,4.9%,-10.3%
Nc1[nH]c(C(=O)c2ccccc2)c(-c2ccc(C(F)(F)F)cc2)c1C(=O)NCc1ccc(Cl)cc1Cl,?,·,-19.5%,?,·,·
C=CCOc1cccc(/C=C\c2nc(O)c([N+](=O)[O-])c(=O)[nH]2)c1,-0.1%,-23.0%,-7.3%,-10.6%,·,14.1µM*
CCOC(=O)c1cnc2ccc(C)cc2c1Nc1ccc(OCc2ccccc2Cl)cc1,23.1µM*,-2.1%,·,?,·,4.3%
CCCCC(=O)NC(c1ccccc1OC)c1ccc2cccnc2c1O (configuration not stated),18.4µM*,17.1%,-16.8%,20.6µM*,8.0%,-6.9%
Brc1ccc(OCCOCCOc2cccc3cccnc23)cc1,23.1µM*,·,-4.1%,?,·,-10.6%
CC[C@@]12CCCN3CCc4c(n(c5ccccc45)[C@](O)(C(=O)OC)C1)C32 (some centres not stated),·,-10.5%,·,·,-5.1%[56.1 µM],0.6%
O=C(N/N=C/c1ccc([N+](=O)[O-])o1)c1cc(-c2ccc(-c3ccccc3)cc2)nc2ccccc12,0.461µM*,-4.0%,-23.0%,4.11µM*,-2.5%,9.2%
CCCN(C(=O)c1ccco1)c1nnc(-c2ccccc2C)s1,?,?,-18.3%,?,5.1%,-4.6%
CCOc1ccc2nc(NC(=O)Cc3cccs3)sc2c1,?,-11.1%,29.9µM*,18.4µM*,0.0%,-1.8%
C[N+](C)(C)CCC(=O)N1C/C(=C/c2ccccc2)C(=O)/C(=C\c2ccccc2)C1,0.92µM*,·,-11.1%,0.651µM*,·,79.4µM*
CN(C)c1ccc(/C=C/c2ccnc3ccccc23)cc1C=O,10µM*,·,·,15.8µM*,·,·
CC1=C(C(=O)Nc2ccccc2C)C(c2ccc[nH]2)n2ncnc2N1 (configuration not stated),?,-10.6%,·,?,·,2.9%
O=C(Nc1ccc(N2CCCCC2)cc1)c1ccc2ccccc2n1,?,-26.8%,-9.2%,?,11.6%,-17.4%
COc1cc(OC)cc(C2=Cc3ccc(OC)cc3C(CC(C)=O)N2c2ccc(C#CCCO)cc2)c1 (configuration not stated),20.6µM*,·,0.4%,?,·,·
CN(C)c1ccc(-c2nc(NC3CCNCC3)c3ccccc3n2)cc1,1.16µM*,-23.1%,·,1.3µM*,-4.2%[56.1 µM],-2.6%
CCOC(=O)c1ccc(NC(=O)c2ccccc2N(C)S(=O)(=O)c2ccccc2)cc1,?,-14.3%,0.7%,18.4µM*,5.3%,-20.5%
CCCCCCC(=O)N(O)C1CC(=O)N(c2ccc(Cl)cc2)C1=O (configuration not stated),2.91µM*,-15.9%,?,2.31µM*,9.6%,?
O=C1CCC[C@@H]2CC(NCc3ccc(Cl)c(Cl)c3)C[C@@H]3CCN1[C@H]23 (some centres not stated),·,-10.7%[88.6 µM],·,·,1.0%,-9.0%
O=C(Nc1ccc(Cl)c(Cl)c1)Nc1cc(S(=O)(=O)N2CCOCC2)ccc1N1CCCC1,18.4µM*,-10.1%,16.8µM*,?,5.5%,-10.8%
CCCN(CC(=O)Nc1cc(Cl)ccc1Cl)C(=O)c1ccc2n[nH]nc2c1,1.3%,-10.0%,-0.9%,3.0%,0.4%[56.1 µM],4.2%
COc1ccc(CN=C2NN=C(c3cccc(OC)c3)CS2)cc1,?,-8.2%,?,17.4%,8.8%,-6.9%
CSc1ccc(CCNC(=O)c2cc3c(-c4ccccc4F)nn(C)c3s2)cc1,?,1.2%,·,?,9.0%,-19.3%
Cc1ccc(/C=N/NC(=O)c2cc(-c3ccncc3)nc3ccccc23)o1,2.59µM*,0.5%,-11.8%,2.91µM*,6.0%,19.5%
SMILES,TDP1 cell noCPT,KAT2A inh,PLK1 PBD inh,DT40 TDP1 CPT,TDP1 block,VDR inhibitor
CCCCCCNC(=O)N1C/C=C\C(c2ccc(OC)cc2)N(Cc2ccc(F)cc2)C(=O)C1 (configuration not stated),23.1µM*,-12.4%,6.6%,?,3.8%,5.2%
CCCN(C(=O)C(C)Oc1cccc(Cl)c1)c1c(N)n(Cc2ccccc2)c(=O)[nH]c1=O (configuration not stated),-6.2%,-2.0%,6.8%,4.7%,0.0%,-19.2%
CCCc1cnc2c(c1SCC(=O)N1CCC(C)CC1)c(=O)n(C)c(=O)n2C,20.6µM*,-7.9%,·,16.4µM*,-5.2%,13.2%
CCCCNc1c(-c2ccc(-c3ccc(C(C)=O)cc3)c(OC)c2)nc2cc(C)ccn12,10.3µM*,-11.4%,3.9%,18.4µM*,0.5%,-6.9%
CCN(CC)C(=S)NC(=O)c1ccc(OC)c(Br)c1,?,1.3%,-1.4%,?,8.1%,-10.4%
CN(Cc1ccccc1)C(=O)c1cccc(NC(=O)c2nsc3ccccc23)c1,?,-3.0%,·,?,5.4%,10.0%
O=C(CSC1=Nc2ccccc2C2=NC(Cc3ccccc3)C(=O)N12)Nc1ccccc1F (configuration not stated),?,-2.4%,·,23.1µM*,8.8%,0.9%
CCOc1ccc(CC(=O)Nc2c(C(=O)c3ccc(F)cc3)oc3ccc(Cl)cc23)cc1OCC,-2.4%,0.8%,·,-5.1%,4.5%,-17.1%
CCC12CCCN3CCC4(C(=C(C(=O)OC)C1)Nc1ccccc14)C32 (configuration not stated),16.4µM*,-0.9%,-4.4%,16.4µM*,7.7%,-28.7%
Cc1ncc(CO)c(/C=N/NC(=O)c2ccccc2Br)c1O,?,?,-1.1%,?,8.2%,-0.4%
NC(=O)CC(NC(=O)c1ccccc1)c1ccc(NCc2ccc(F)cc2)c([N+](=O)[O-])c1 (configuration not stated),?,-2.6%,-8.2%,18.4µM*,2.5%,-3.6%
O=C(/C=C/c1ccccc1)Oc1cccc2cccnc12,8.2µM*,-13.7%,3.8%,?,2.7%,-0.7%
Cc1ncc(CO)c(/C=N/NC(=O)c2ccc(O)cc2)c1O,-8.0%,?,-2.7%,1.0%,-1.1%,-10.0%
Cc1ccccc1C(=O)OCn1nnc2ccccc2c1=O,-29.6%,0.9%,-5.8%,-24.0%,0.0%,-11.1%

# From PubChem BioAssay
